Screens deposited in PubChem BioAssay by National Center for Advancing Translational Sciences (NCATS).
The list is not random: actives were taken first. Their share in the collection is about 5.7%.
HepG2 viability: qHTS for Inhibitors of TGF-b: Cytotox Counterscreen | HepG2 CAGA-GFP viability, ATP luminescence, 18 h | Potency, µM (highest dose often 46.1 µM), usual class: cytotoxic | 410,000 compounds, 0.76% hits | AID 588856, 2011
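HepG2 CAGA-GFP cells (1000/well, DMEM with 1% FBS) received compound, then TGF-beta at 500 pg/mL final, and were incubated 18 hours at 37 degrees C. Viability was read by CellTiter-Glo luminescence. Media-only wells were set as complete cell-killing and DMSO as no toxicity.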
ATXN2 expr inh: Primary qHTS for Inhibitors of ATXN expression. HEK-293 ATXN2-luciferase reporter, luminescence, 24 h. AID 1745845, 2022. Potency, µM (titrated, usually from 57 µM), actives largely listed as inhibitors. 360,000 compounds, 0.72% hits; note: nearly all actives have a fitted effect of over 55% in size
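ATXN2-luciferase reporter cells (luciferase flanked by upstream and downstream ATXN2 gene portions) were treated 24 h at 37 °C with compounds at up to 57 uM. SteadyGlo luminescence gave expression; GF-AFC fluorescence gave viability.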
IL1B secr inh: qHTS for Inhibitors of Inflammasome Signaling: IL-1-beta AlphaLISA Primary Screen; THP-1 LPS/ATP IL-1B secretion, AlphaLISA, 16 h; hits give low values; activity change, % at 57.5 µM; AID 743279, 2014; 360,000 compounds, 4.7% hits; in the data active = activity change below about -50%; inconclusive = mostly about -30% to -49%
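THP-1 cells pretreated 1 hr with compounds (up to 57.5 uM final), then stimulated with LPS (250 ng/mL final) plus ATP (1.25 mM final); secreted IL-1B measured by AlphaLISA after 16 hr, decreased signal indicating inhibition.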
TGFb SMAD3 inh: qHTS for Inhibitors of TGF-b; HepG2 CAGA-GFP TGF-b/SMAD3 reporter, GFP fluorescence, 18 h; TGF-beta stimulated, 500 pg/mL final; Potency, µM (titrated, usually from 46.1 µM), most hits filed as inhibitors; 410,000 compounds, 1.2% hits; AID 588855, 2011; note: nearly all actives have a fitted effect of over 65% in size
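HEPG2 CAGA-GFP cells (1000/well, DMEM with 1% FBS) were pre-incubated 2 h at 37 degrees C, given compound by pin tool, then stimulated with TGF-beta at 500 pg/mL final for 18 h before per-cell GFP fluorescence imaging.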
ATXN viability: Viability Counterscreen for Primary qHTS for Inhibitors of ATXN expression. S2 cells (HEK-293 line with an ATXN2-luciferase reporter) viability, CellTiter-Fluor protease fluorescence, 24 h. Potency, µM (doses to about 56.7 µM), usual class: cytotoxic. 400,000 compounds, 0.49% hits. AID 651635, 2014; note: nearly all actives have a fitted effect of over 40% in size
Numbers stand for hits; – = inactive; ? = inconclusive; · = not tested or not shown; [ ] = dose if it differs, or a comment. Unless noted, calls come from the whole dose curve; as a rule, active = well fitted curve in the direction sought with a large enough effect; inconclusive = small, poorly fitted or top-dose-only effect, or another doubt; inactive = no such curve, though single readings can be large; an effect the other way counts as inactive or inconclusive.

SMILES	HepG2 viability	ATXN2 expr inh	IL1B secr inh	TGFb SMAD3 inh	ATXN viability
Cc1ccc(Cn2c(=O)n(-c3cccc(C(F)(F)F)c3)c(=O)c3c(C)c(C)sc32)c(C)c1	–	–	·	–	–
Cc1cccc(N2CCN(c3ncnc4c3nc3n4CCCCC3)CC2)c1C	–	–	·	?	–
CC(=O)C(=Cc1ccc(Cl)cc1)C(=O)c1ccccc1	–	?	-108	?	28µM
N#C/C(=C\c1cccnc1)c1ccccc1[N+](=O)[O-]	–	–	-91.8	?	–
CN1CCN(NC(=O)Nc2cc(Cl)cc(Cl)c2)CC1	–	–	?	–	–
CCOc1cc(CNCCc2ccc(S(N)(=O)=O)cc2)cc(Cl)c1OCc1ccccc1	–	20µM	-81	?	·
CC1(C)Cc2c(sc3c2c(=N)n(Cc2ccco2)c(=O)n3CC(=O)Nc2cccc(Cl)c2)CO1	–	–	?	–	–
Cc1ccc(/C=C/c2nc3ccccc3[nH]2)o1	–	–	-73	?	–
COc1cc(/C=C/c2ccc3cccc(O)c3n2)cc(Br)c1OC	–	–	?	–	?
Cc1nc(C)n(CC(=O)N2CCOc3ccc(CN4CCN(C)C[C@@H]4c4ccccc4)cc3C2)n1	·	·	·	·	–
CCOC(=O)C1=C(C)N(C[C@@H]2CC[C@@H](Cc3ccc(-c4ccccc4)cc3)O2)C(=O)NC1c1ccc(Cl)cc1 (some centres undefined)	–	–	-52.1	?	–
Cc1cc(NC(=O)c2ccc([N+](=O)[O-])cc2)no1	–	–	–	–	–
CC1(c2ccc(Cl)cc2)NC(=S)N2C1NC(=S)N2c1ccccc1 (centres undefined)	–	–	?	–	–
O=C1CC(c2nc3ccccc3n2CCCOc2ccccc2)CN1c1ccc(F)cc1 (centres undefined)	–	–	·	–	25µM
CCOc1ccc2nc(N(CCN(C)C)C(=O)/C=C/c3cccs3)sc2c1	–	·	-71	–	–
Cc1cc(C)nc(/N=C(\N)Nc2ccc(S(N)(=O)=O)cc2)n1	–	–	–	–	–
CCC1CN(CCNC(=O)c2cccnc2OC)Cc2cc(OC)ccc2O1 (centres undefined)	·	·	·	·	–
COc1ccc(CN2CCOc3ccc(C(O)c4cccnc4)cc3C2)cc1O (centres undefined)	·	·	·	·	–
O=C(Nc1c(Cl)cccc1Cl)c1cccc2c1C(=O)N(C1CCCCC1)C2	–	–	·	–	–
COc1ccc(NC(=O)c2cc(S(=O)(=O)N3CCCC3)c[nH]2)cc1	2.5µM	–	–	?	–
Cc1cccc(NC(=O)CSCC(=O)Nc2ccccc2N2CCCC2)c1	–	–	-57.1	–	?
Cn1c(-c2ccccc2)cnc1NCc1cc(Cl)ccc1O	–	–	-55.0	–	–
Cc1cc(C)cc(NC(=O)NCC2CCN(Cc3cc(C)ccc3C)CC2)c1	–	–	–	–	–
CCOc1ccccc1CNS(=O)(=O)c1ccc2c(c1)CCCN2C(C)=O	–	–	·	–	–
CN(C)CCCN(Cc1cc2cc3c(cc2[nH]c1=O)OCO3)C(=S)NCc1ccco1	–	–	?	–	?
SMILES	HepG2 viability	ATXN2 expr inh	IL1B secr inh	TGFb SMAD3 inh	ATXN viability
Cc1ccc(Nc2cc(C)nc(NCc3ccccc3)n2)cc1	–	·	-228.5	?	–
COc1ccc(S(=O)(=O)N2CCC(C(=O)N3CCN(C)CC3)CC2)cc1Cl	–	–	–	–	–
O=C1CN(C(=O)c2ccc(Cl)c([N+](=O)[O-])c2)c2ccccc2N1	–	–	-78	–	–
CCCCOc1ccc(C(=O)CCN2CCOCC2)cc1	–	18.9µM	-103.5	?	·
CCCCS/C(=C(/C#N)C(N)=O)c1cc2c([nH]1)CCCC2	–	–	-66	–	?
Cc1cccc(N2CCN(C(=O)c3cc4n(n3)C(C(F)(F)F)CC(c3ccco3)N4)CC2)c1C (centres undefined)	–	?	-55	?	–
CCC(CC)C(=O)Nc1ccc(Sc2ccc([N+](=O)[O-])cc2)cc1	–	?	-64	?	–
Cc1ccc(C(=O)Nc2nc(-c3ccccn3)cs2)o1	–	·	–	?	?
CCOc1ccc(CNC(=O)C2CCN(c3nc4ccccc4nc3C(F)(F)F)CC2)cc1OC	–	–	·	–	–
Cc1ccc(Cn2c(=N)n(CC(=O)c3ccc([N+](=O)[O-])cc3)c3ccccc32)cc1	–	20µM	-102	–	·
Cc1ccc(S(=O)(=O)N(CC(=O)NCCSc2ccccn2)c2ccc(C)c(C)c2)cc1	–	–	-53	–	–
Cn1c2ccccc2c(=O)c2ccc(C#CC3(N)CCCCC3)cc21	–	–	-86	?	–
CC1(C)CC(=O)C2=C(C1)Oc1nc3ccccc3cc1C2C(C#N)C#N (centres undefined)	–	–	-93.0	11.2µM	?
O=C(COCc1cc(-c2cccs2)on1)NCc1ccccc1Cl	–	·	·	–	·
Cc1cc2ccccc2c[n+]1C	–	·	·	–	·
CCOC(=O)Cc1ccc(NC(=O)N2CCOc3ccc(C)cc32)cc1	–	·	·	?	·
CCCNC(=O)c1nnsc1S(=O)c1ccc(Cl)cc1 (centres undefined)	–	?	-102	?	·
CN(C)/C=N/c1nc(-c2ccc3ccccc3c2)cs1	–	–	-61	–	–
COc1ccc(C(=O)Nc2ccncc2)cc1[N+](=O)[O-]	–	–	-79.0	–	–
Cc1nn(Cc2ccccc2)c(=O)c2nn(-c3ccc(Cl)cc3)c(C)c12	–	–	-70	–	–
N#CC1=C(SCC(=O)c2ccccc2)NC2=C(C(=O)CCC2)C1c1ccco1 (centres undefined)	–	–	-97	–	?
CCOc1cc(/C=C2\C(=O)ON=C2c2ccccc2)ccc1OC	–	–	-94	?	–
C=CCn1c(CNc2ccccc2)nnc1SCC(=O)N/N=C/c1ccc(O)cc1O	–	?	–	–	–
Cc1cc(N2CCN(C)CC2)nc2ccc(NC(=O)c3ccc(C(C)(C)C)cc3)cc12	13µM	?	·	?	16µM
O=S(=O)(Nc1cccnc1)c1cccc(C(F)(F)F)c1	–	–	–	–	–
SMILES	HepG2 viability	ATXN2 expr inh	IL1B secr inh	TGFb SMAD3 inh	ATXN viability
CC(=O)c1ccc(N=Nc2ccc(C)cc2)cc1	–	–	–	–	–
O=C(CSc1ccncc1)NCC1Cc2cccc(-c3cncnc3)c2O1 (centres undefined)	·	·	·	·	–
COc1ccc(Nc2nc(N)c([N+](=O)[O-])c(N3CCOCC3)n2)cc1	–	·	?	–	–
COc1ccc(CCn2c(N)c(C(=O)NCc3ccco3)c3nc4ccccc4nc32)cc1	–	–	-86	?	–
COc1cc(/C=C2\SC(N3CCC(C)CC3)=NC2=O)ccc1O	–	–	-56	–	?
CSc1nc(SCC(=O)NC(c2ccccc2)c2ccccc2)c2c3c(sc2n1)CN(C)CC3	–	20µM	?	–	28µM
CCNC(=S)Nc1cc(C)ccn1	1µM	–	–	–	–
